Test results reported in PubChem BioAssay AID1159580 (chemical genetic matrix, 2015).
Several values for one entry are separate records, joined by “and”; a condition that tells them apart may be missing. Equal entries are not always repeated. Out of some 5,500 compounds screened, about 2,000 (36%) were called active. Another 18% or so got no clear call; they are omitted. No stated cut-off is given here; in the data, active means normalized growth mostly below about 0.91 (no sharp cut-off); inconclusive means no clear call, values can overlap the other calls; inactive means mostly above about 0.92. This is one part of the list.

Experiment: chemical genetic growth profiling, strain panel (AID 1159580);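 further: tested at 20 µM; growth read once vehicle control cultures reached saturation at 30 °C; 1 = growth at the plate median or of vehicle wells; lower values mean less growth of the strain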
Details: growth OD

Measured: normalized growth

NS(=O)(=O)c1cc2c(cc1Cl)NC=NS2(=O)=O
inactive: S. cerevisiae deletion strains, locus YJR075W, strain HOC1, active compounds read low 1.02 | S. cerevisiae deletion strains, locus YKL009W, strain mrt4, active compounds read low 1.02 | S. cerevisiae deletion strains, locus YKL068W, active compounds read low 0.998 | S. cerevisiae deletion strains, locus YKL085W, strain MDH1 (second series), active compounds read low 0.998 | S. cerevisiae deletion strains, locus YKL085W, strain MDH1, active compounds read low 0.998 | S. cerevisiae deletion strains, locus YKL160W, strain elf1, active compounds read low 1.01 | S. cerevisiae deletion strains, locus YKL190W, strain CNB1, active compounds read low 1.01 | S. cerevisiae deletion strains, locus YKR001C, strain vps1, active compounds read low 0.988 | S. cerevisiae deletion strains, locus YKR026C, strain gcn3, active compounds read low 0.98 | S. cerevisiae deletion strains, locus YKR091W, strain srl3, active compounds read low 1.01 | S. cerevisiae deletion strains, locus YLL001W, strain dnm1, active compounds read low 1.01 | S. cerevisiae deletion strains, locus YLL026W, active compounds read low 0.99 | S. cerevisiae deletion strains, locus YLL041C, strain sdh2, active compounds read low 1 | S. cerevisiae deletion strains, locus YLR027C, strain aat2, active compounds read low 1.01 | S. cerevisiae deletion strains, locus YLR039C, strain RIC1, active compounds read low 1.02 | S. cerevisiae deletion strains, locus YLR058C, strain SHM2, active compounds read low 1.01 | S. cerevisiae deletion strains, locus YLR102C, strain apc9, active compounds read low 0.99 | S. cerevisiae deletion strains, locus YLR113W, strain HOG1, active compounds read low 0.939 | S. cerevisiae deletion strains, locus YLR221C, strain rsa3, active compounds read low 0.994 | S. cerevisiae deletion strains, locus YLR258W, strain gsy2, active compounds read low 1.01 | S. cerevisiae deletion strains, locus YLR262C, strain YPT6 (second series), active compounds read low 1 | S. cerevisiae deletion strains, locus YLR262C, strain YPT6, active compounds read low 1.02 | S. cerevisiae deletion strains, locus YLR268W, strain sec22, active compounds read low 0.996 | S. cerevisiae deletion strains, locus YLR320W, strain mms22, active compounds read low 0.988 | S. cerevisiae deletion strains, locus YLR330W, strain CHS5, active compounds read low 1.01 | S. cerevisiae deletion strains, locus YLR342W, strain FKS1 (second series), active compounds read low 1.02 | S. cerevisiae deletion strains, locus YLR342W, strain FKS1, active compounds read low 0.999 | S. cerevisiae deletion strains, locus YLR357W, strain rsc2, active compounds read low 0.985 | S. cerevisiae deletion strains, locus YLR370C, strain arc18, active compounds read low 1 | S. cerevisiae deletion strains, locus YLR371W, strain rom2, active compounds read low 0.997 | S. cerevisiae deletion strains, locus YLR384C, strain iki3, active compounds read low 1.01 | S. cerevisiae deletion strains, locus YLR418C, strain cdc73, active compounds read low 1.02 | S. cerevisiae deletion strains, locus YML016C, strain PPZ1, active compounds read low 1 | S. cerevisiae deletion strains, locus YML032C, strain rad52, active compounds read low 0.982 | S. cerevisiae deletion strains, locus YML120C, strain ndi1, active compounds read low 0.994 | S. cerevisiae deletion strains, locus YML124C, strain tub3, active compounds read low 0.996 | S. cerevisiae deletion strains, locus YMR058W, strain fet3, active compounds read low 1 | S. cerevisiae deletion strains, locus YMR078C, strain ctf18, active compounds read low 0.984 | S. cerevisiae deletion strains, locus YMR125W, strain sto1, active compounds read low 0.998 | S. cerevisiae deletion strains, locus YMR129W, active compounds read low 1 | S. cerevisiae deletion strains, locus YMR205C, strain PFK2, active compounds read low 1 | S. cerevisiae deletion strains, locus YMR223W, strain ubp8, active compounds read low 1 | S. cerevisiae deletion strains, locus YMR231W, strain pep5, active compounds read low 0.999 | S. cerevisiae deletion strains, locus YMR263W, strain SAP30, active compounds read low 1.02 and 0.996 | S. cerevisiae deletion strains, locus YMR307W, strain GAS1, active compounds read low 0.978 and 1.01 | S. cerevisiae deletion strains, locus YNL067W, strain RPL9B, active compounds read low 1.01 | S. cerevisiae deletion strains, locus YNL071W, strain lat1, active compounds read low 0.999 | S. cerevisiae deletion strains, locus YNL128W, strain TEP1, active compounds read low 1.02 | S. cerevisiae deletion strains, locus YNL153C, strain GIM3, active compounds read low 1.02 | S. cerevisiae deletion strains, locus YNL175C, strain NOP13, active compounds read low 0.975 | S. cerevisiae deletion strains, locus YNL183C, strain NPR1, active compounds read low 0.907 | S. cerevisiae deletion strains, locus YNL197C, strain WHI3, active compounds read low 0.969 | S. cerevisiae deletion strains, locus YNL209W, strain ssb2, active compounds read low 1.01 | S. cerevisiae deletion strains, locus YNL224C, strain SQS1, active compounds read low 0.987 | S. cerevisiae deletion strains, locus YNL233W, strain BNI4, active compounds read low 1.02 | S. cerevisiae deletion strains, locus YNL248C, strain rpa49, active compounds read low 1.04 | S. cerevisiae deletion strains, locus YNL250W, strain rad50, active compounds read low 0.989 | S. cerevisiae deletion strains, locus YNL271C, strain bni1, active compounds read low 0.982 | S. cerevisiae deletion strains, locus YNL298W, strain CLA4, active compounds read low 1 | S. cerevisiae deletion strains, locus YNL307C, strain MCK1, active compounds read low 1.01 | S. cerevisiae deletion strains, locus YNL322C, strain KRE1 (second series), active compounds read low 1.01 | S. cerevisiae deletion strains, locus YNL322C, strain KRE1, active compounds read low 1.01 | S. cerevisiae deletion strains, locus YNR049C, strain mso1, active compounds read low 1.01 | S. cerevisiae deletion strains, locus YNR052C, strain pop2, active compounds read low 0.996 | S. cerevisiae deletion strains, locus YOL006C, strain TOP1, active compounds read low 1.05 | S. cerevisiae deletion strains, locus YOL012C, strain htz1 0.596 | S. cerevisiae deletion strains, locus YOL147C, strain pex11, active compounds read low 1 | S. cerevisiae deletion strains, locus YOR001W, strain rrp6, active compounds read low 1.02 | S. cerevisiae deletion strains, locus YOR061W, strain CKA2, active compounds read low 1.01 | S. cerevisiae deletion strains, locus YOR069W, strain VPS5, active compounds read low 1 | S. cerevisiae deletion strains, locus YOR070C, strain gyp1, active compounds read low 1.01 | S. cerevisiae deletion strains, locus YOR080W, strain dia2, active compounds read low 0.986 | S. cerevisiae deletion strains, locus YOR083W, strain WHI5 (second series), active compounds read low 0.968 | S. cerevisiae deletion strains, locus YOR083W, strain WHI5, active compounds read low 0.989 | S. cerevisiae deletion strains, locus YOR106W, strain vam3, active compounds read low 1 | S. cerevisiae deletion strains, locus YOR136W, strain idh2, active compounds read low 0.999 | S. cerevisiae deletion strains, locus YOR144C, strain elg1, active compounds read low 0.998 | S. cerevisiae deletion strains, locus YOR184W, strain ser1, active compounds read low 1 | S. cerevisiae deletion strains, locus YOR231W, strain MKK1, active compounds read low 0.979 | S. cerevisiae deletion strains, locus YOR265W, strain rbl2, active compounds read low 1 | S. cerevisiae deletion strains, locus YOR270C, strain vph1, active compounds read low 1.02 | S. cerevisiae deletion strains, locus YOR290C, strain snf2, active compounds read low 0.996 | S. cerevisiae deletion strains, locus YOR316C, strain cot1, active compounds read low 1 | S. cerevisiae deletion strains, locus YPL051W, strain arl3, active compounds read low 1 | S. cerevisiae deletion strains, locus YPL055C, strain LGE1, active compounds read low 1.04 and 0.991 | S. cerevisiae deletion strains, locus YPL078C, strain atp4, active compounds read low 1 | S. cerevisiae deletion strains, locus YPL106C, strain sse1, active compounds read low 1.01 | S. cerevisiae deletion strains, locus YPL240C, strain hsp82, active compounds read low 1 | S. cerevisiae deletion strains, locus YPL241C, strain CIN2, active compounds read low 1.01 | S. cerevisiae deletion strains, locus YPL256C, strain CLN2, active compounds read low 0.932 | S. cerevisiae deletion strains, locus YPR119W, strain clb2, active compounds read low 0.997 | S. cerevisiae deletion strains, locus YPR141C, strain kar3, active compounds read low 0.997 | S. cerevisiae deletion strains, locus YPR163C, strain tif3, active compounds read low 0.998 | S. cerevisiae deletion strains, locus YPR167C, strain met16, active compounds read low 1 | S. cerevisiae deletion strains, strain wtn01, active compounds read low 1 | S. cerevisiae strains, strain wild type, active compounds read low 1.02
